From PubChem BioAssay (Tox21)
Results filed as inconclusive are left out. A call without a number means that no potency is given here. Unmarked numbers belong to inactive results. Active and inactive are the calls of the source. The call rests on the fitted dose curve; in most records, active means well fitted curve in the direction sought with a large enough effect in the repeat runs; inconclusive means weak or mixed curves; inactive means no such curve, though single readings can be large; an effect the other way counts as inactive or inconclusive. Where a SMILES comes first, the peptide text is derived from it.

Experiment: qHTS RealTime-Glo MT Cell Viability Assay in HepG2 cells - 24 hour (AID 1224867)
Conditions: RealTime-Glo luminescence; series mostly up to 76.8 µM
Method in brief: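 HepG2 cells were seeded at 600 cells/well together with NanoLuc luciferase and a cell-permeant prosubstrate, preincubated 5 h at 37 C/5% CO2, then pin-dosed with compounds in DMSO. Nonlytic luminescence from viable cells was read at each time point.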
Further: nearly all actives have a fitted effect of over 50% in size.

| Compound | outcome | activity change, negative = cytotoxicity |
| --- | --- | --- |
| CCO | inactive | – |
| CC1=C(O)C(=O)C(C)O1 (centres undefined) | inactive | – |
| COP(=O)(O)OP(=O)(O)OC | inactive | – |
| COC(=O)c1ccccc1C(=O)O | inactive | – |
| CCCCCCCCCCCCCCCCCCOCCO | – | -2.19% [at 15.8 µM] |
| CCNC(=O)NCc1cccc(Cl)c1 | inactive | – |
| OC1OCCOC1O (centres undefined) | inactive | – |
| Cc1c(Cl)cccc1Cl | inactive | – |
| CC(=O)OC1CCCCC1C(C)(C)C (centres undefined) | inactive | – |
| CCCCCCC1(C)CCC(=O)O1 (centres undefined) | inactive | – |
| C=CCCCCCCCC | inactive | – |
| Cc1cc(C)c(C(=O)O)c(C)c1 | inactive | – |
| CC1(C)Cc2cccc(N)c2O1 | inactive | – |
| COC(C)(OC)OC | inactive | – |
| O=C(NCN1CCOCC1)c1cnccn1 | inactive | – |
| COc1cc(/C=C/C(N)=O)cc(OC)c1OC | inactive | – |
| CCCCOCC(C)O (centres undefined) | inactive | – |
| COC(=O)CCCCC(CCSS/C(CCO)=C(\C)N(C=O)Cc1cnc(C)nc1N)SC(C)=O (centres undefined) | inactive | – |
| C[C@]12CCC(=O)C=C1CC[C@H]1[C@@H]3CC[C@](O)(C(=O)CO)[C@@]3(C)C[C@H](O)[C@@]12F | inactive | – |

| Compound | outcome | activity change, negative = cytotoxicity |
| --- | --- | --- |
| CCn1cc(C(=O)O)c(=O)c2cnc(N3CCCC3)nc21 | – | 0.974% [at 6.97 µM] |
| C[C@@H](O)C(=O)O | inactive | – |
| O=C(Cl)c1ccccc1[N+](=O)[O-] | inactive | – |
| CC(=O)N[C@@H](CO)C(=O)N[C@@H](CC(=O)O)C(=O)N[C@@H](CCCCN)C(=O)N1CCC[C@H]1C(=O)O (Ac-SDKP-OH) | inactive | – |
| COc1cc(OC)nc(O[C@H](C(=O)O)C(OC)(c2ccccc2)c2ccccc2)n1 | inactive | – |
| CC1(C)CC(OC(=O)CCCCCCCCC(=O)OC2CC(C)(C)NC(C)(C)C2)CC(C)(C)N1 | – | 2.8% [at 15.8 µM] |
| CC1(C)O[C@H]2CC(=O)OC[C@]23[C@H]2CC[C@@]4(C)[C@H](c5ccoc5)OC(=O)[C@H]5O[C@]54[C@]2(C)C(=O)C[C@@H]13 | inactive | – |
| CC(N)CCCC(C)(C)O (centres undefined) | inactive | – |
| COC(=O)c1cccc(Cl)c1 | inactive | – |
| CC(C)OC(=O)CCC(=O)OC(C)C | inactive | – |
| CCN(CC)CCN | inactive | – |
| CCOCCOCC | inactive | – |
| C[C@H]1[C@@H](c2ccccc2)NC(=O)N1C | inactive | – |
| CN(C)CCN(C)CCO | inactive | – |
| CN(C)CCOC(=O)C(c1ccccc1)C1(O)CCCC1 (centres undefined) | inactive | – |
| CC1=C(C(=O)O)N2C(=O)[C@@H](NC(=O)[C@H](N)C3=CCC=CC3)[C@H]2SC1 | inactive | – |
| CC(=O)O[C@H]1C[C@@H]2CC[C@@]1(C)C2(C)C | inactive | – |
| Cc1ccc(C(C)NC(=O)[C@@H](NC(=O)OC(C)C)C(C)C)cc1 (some centres undefined) | inactive | – |

Experiment: qHTS RealTime-Glo MT Cell Viability Assay in HEK293 cells - 32 hour (AID 1224868); further: top concentration of the series differs between compounds
Conditions: RealTime-Glo luminescence; series mostly up to 76.8 µM
Method in brief: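 HEK293 cells were seeded at 600 cells/well together with NanoLuc luciferase and cell-permeant prosubstrate, preincubated 5 h at 37 C/5% CO2, then given compound in DMSO by pintool. Luminescence from viable-cell prosubstrate reduction was read repeatedly over 40 h.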

| Compound | Potency | activity change, negative = cytotoxic |
| --- | --- | --- |
| CCO | inactive | – |
| CC1=C(O)C(=O)C(C)O1 (centres undefined) | inactive | – |
| COP(=O)(O)OP(=O)(O)OC | inactive | – |
| COC(=O)c1ccccc1C(=O)O | inactive | – |
| CCCCCCCCCCCCCCCCCCOCCO | – | -2.29% [at 15.8 µM] |
| CCNC(=O)NCc1cccc(Cl)c1 | inactive | – |
| OC1OCCOC1O (centres undefined) | inactive | – |
| Cc1c(Cl)cccc1Cl | inactive | – |
| CC(=O)OC1CCCCC1C(C)(C)C (centres undefined) | inactive | – |
| CCCCCCC1(C)CCC(=O)O1 (centres undefined) | inactive | – |
| C=CCCCCCCCC | inactive | – |
| Cc1cc(C)c(C(=O)O)c(C)c1 | inactive | – |
| CC1(C)Cc2cccc(N)c2O1 | inactive | – |
| COC(C)(OC)OC | inactive | – |
| O=C(NCN1CCOCC1)c1cnccn1 | inactive | – |
| COc1cc(/C=C/C(N)=O)cc(OC)c1OC | inactive | – |
| CCCCOCC(C)O (centres undefined) | inactive | – |
| COC(=O)CCCCC(CCSS/C(CCO)=C(\C)N(C=O)Cc1cnc(C)nc1N)SC(C)=O (centres undefined) | inactive | – |
| C[C@]12CCC(=O)C=C1CC[C@H]1[C@@H]3CC[C@](O)(C(=O)CO)[C@@]3(C)C[C@H](O)[C@@]12F | inactive | – |

| Compound | Potency | activity change, negative = cytotoxic |
| --- | --- | --- |
| CCn1cc(C(=O)O)c(=O)c2cnc(N3CCCC3)nc21 | – | 10% [at 6.97 µM] |
| C[C@@H](O)C(=O)O | inactive | – |
| O=C(Cl)c1ccccc1[N+](=O)[O-] | inactive | – |
| CC(=O)N[C@@H](CO)C(=O)N[C@@H](CC(=O)O)C(=O)N[C@@H](CCCCN)C(=O)N1CCC[C@H]1C(=O)O (Ac-SDKP-OH) | inactive | – |
| COc1cc(OC)nc(O[C@H](C(=O)O)C(OC)(c2ccccc2)c2ccccc2)n1 | inactive | – |
| CC1(C)CC(OC(=O)CCCCCCCCC(=O)OC2CC(C)(C)NC(C)(C)C2)CC(C)(C)N1 | – | 12.2% [at 15.8 µM] |
| CC1(C)O[C@H]2CC(=O)OC[C@]23[C@H]2CC[C@@]4(C)[C@H](c5ccoc5)OC(=O)[C@H]5O[C@]54[C@]2(C)C(=O)C[C@@H]13 | inactive | – |
| CC(N)CCCC(C)(C)O (centres undefined) | inactive | – |
| COC(=O)c1cccc(Cl)c1 | inactive | – |
| CC(C)OC(=O)CCC(=O)OC(C)C | inactive | – |
| CCN(CC)CCN | inactive | – |
| CCOCCOCC | inactive | – |
| C[C@H]1[C@@H](c2ccccc2)NC(=O)N1C | inactive | – |
| CN(C)CCN(C)CCO | inactive | – |
| CN(C)CCOC(=O)C(c1ccccc1)C1(O)CCCC1 (centres undefined) | inactive | – |
| CC1=C(C(=O)O)N2C(=O)[C@@H](NC(=O)[C@H](N)C3=CCC=CC3)[C@H]2SC1 | inactive | – |
| CC(=O)O[C@H]1C[C@@H]2CC[C@@]1(C)C2(C)C | inactive | – |
| Cc1ccc(C(C)NC(=O)[C@@H](NC(=O)OC(C)C)C(C)C)cc1 (some centres undefined) | inactive | – |
